Results filed as inconclusive are left out. Entries that show only a call come without a potency. Active and inactive are the calls of the source. Unless noted, calls come from the whole dose curve; as a rule, active = well fitted curve in the direction sought with a large enough effect; inconclusive = small, poorly fitted or top-dose-only effect, or another doubt; inactive = no such curve, though single readings can be large; an effect the other way counts as inactive or inconclusive.
Legend:
[1] = molecular target: Cytochrome P450 2C9 (Homo sapiens) (UniProt P11712); assay: Cytochrome P450 family 2 subfamily C member 9 (CYP2C9) small molecule antagonists: luciferase biochemical (cell-free) qHTS assay (AID 1645842; active = well fitted curve in the direction sought with a large enough effect in the repeat runs; an effect the other way counts as inactive or inconclusive; note: nearly all actives have a fitted effect of over 55% in size; note: potency is the fitted concentration of half-maximal effect)
Method in brief: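 Luminescence, after 20 min with luciferin detection reagent, reflected CYP2C9 turnover during a 1 h NADPH-driven reaction at 37C. Enzyme-substrate mix contained 0.4% bovine serum albumin and was preincubated with compound 10 min at room temperature.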

[2] = molecular target: Glutathione peroxidase 1 (Homo sapiens) (UniProt P07203); assay: Primary qHTS Assay for Inhibitors of Recombinant Selenoprotein Glutathione Peroxidase 1 (GPX1) (AID 1845191); note: nearly all actives have a fitted effect of over 65% in size
Method in brief: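 Recombinant GPX1 (10 nM final) was preincubated with compound for 30 min at room temperature, then reacted with 1 mM GSH, 0.5 mM CHP, 0.5 mM NADPH and 100 nM glutathione reductase; NADPH fluorescence (340/450 nm) was read at 0 and 15 min.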

[3] = molecular target: Rap guanine nucleotide exchange factor 3 (Homo sapiens) (UniProt O95398); assay: Confirmatory qHTS for antagonist of cAMP-regulated guanine nucleotide exchange factor 3 (EPAC1) (AID 1645880); note: potency is the fitted concentration of half-maximal effect; nearly all actives have a fitted effect of over 55% in size
Method in brief: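 Nucleotide exchange uses 100 nM EPAC1, 250 nM RAP1B-BODIPY-GDP and 50 uM GDP, with compounds in a concentration-titration series. After 5 min at room temperature, fluorescence (480 nm ex/540 nm em) is read every 5 min for 30 min. Data are normalized to control ATA and DMSO.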

[4] = molecular target: Rap guanine nucleotide exchange factor 3 (Homo sapiens) (UniProt O95398); assay: Confirmatory qHTS for agonist of cAMP-regulated guanine nucleotide exchange factor 3 (EPAC1) (AID 1645881);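 note: EPAC1 catalysed release of BODIPY-GDP from Rap1B seen as fluorescence loss; nearly all actives have a fitted effect of over 75% in size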
[5] = molecular target: Rap guanine nucleotide exchange factor 4 (Homo sapiens) (UniProt Q8WZA2); assay: Confirmatory qHTS for agonist of cAMP-regulated guanine nucleotide exchange factor 4 (EPAC2) (AID 1645884);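 note: nucleotide exchange releases bodipy-GDP from Rap1 and this lowers its fluorescence; nearly all actives have a fitted effect of over 65% in size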
[6] = molecular target: Rap guanine nucleotide exchange factor 4 (Homo sapiens) (UniProt Q8WZA2); assay: Confirmatory qHTS for antagonist of cAMP-regulated guanine nucleotide exchange factor 4 (EPAC2) (AID 1645885); note: potency is the fitted concentration of half-maximal effect; nearly all actives have a fitted effect of over 25% in size
[7] = Primary qHTS for inhibitors of nuclear receptor binding SET domain protein 2 (NSD2) in an isogenic RCH-ACV NSD2 p.E1099K mutant (9B) (AID 1645876); note: nearly all actives have a fitted effect of over 70% in size; note: potency is the fitted concentration of half-maximal effect
[8] = Primary qHTS for inhibitors of nuclear receptor binding SET domain protein 2 (NSD2) in an RCH-ACV wild type WT cells (2C) (AID 1645877); note: nearly all actives have a fitted effect of over 70% in size; note: potency is the fitted concentration of half-maximal effect
Papain (Carica papaya) = Papain (Carica papaya) (UniProt P00784); assay: Primary qHTS assay for inhibitors of the protease papain (AID 1645873);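 note: papain turnover of Z-FR-AMC read as the AMC fluorescence gain over 10 min; series mostly up to about 50 µM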
[9] = molecular target: Metallo-beta-lactamase type 2 (Klebsiella pneumoniae) (UniProt C7C422); assay: qHTS to identify inhibitors of the New Delhi Metallo-beta-lactamase (NDM): assay validation screen against the NCATS LOPAC Collection (AID 1794843);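 note: nitrocefin turnover by NDM-1 measured as 485 nm absorbance at plateau; series mostly up to about 38 µM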
Method in brief: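 Nitrocefin hydrolysis (50 uM substrate stock) by NDM-1, 2 nM final, was followed by 485 nm absorbance after compound preincubation; buffer was 50 mM HEPES pH 7.0, 1 uM ZnSO4, 0.01% Tween20.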

Glutathione peroxidase 1 (Homo sapiens), sequence (P07203 whole entry, looked up): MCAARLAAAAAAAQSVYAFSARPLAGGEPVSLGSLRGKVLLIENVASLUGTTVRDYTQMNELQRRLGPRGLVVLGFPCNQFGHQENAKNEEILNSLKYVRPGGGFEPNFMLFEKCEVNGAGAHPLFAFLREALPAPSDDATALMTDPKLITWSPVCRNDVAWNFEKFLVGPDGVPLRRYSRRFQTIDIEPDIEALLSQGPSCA
Cytochrome P450 2C9 (Homo sapiens), sequence (P11712 whole entry, looked up): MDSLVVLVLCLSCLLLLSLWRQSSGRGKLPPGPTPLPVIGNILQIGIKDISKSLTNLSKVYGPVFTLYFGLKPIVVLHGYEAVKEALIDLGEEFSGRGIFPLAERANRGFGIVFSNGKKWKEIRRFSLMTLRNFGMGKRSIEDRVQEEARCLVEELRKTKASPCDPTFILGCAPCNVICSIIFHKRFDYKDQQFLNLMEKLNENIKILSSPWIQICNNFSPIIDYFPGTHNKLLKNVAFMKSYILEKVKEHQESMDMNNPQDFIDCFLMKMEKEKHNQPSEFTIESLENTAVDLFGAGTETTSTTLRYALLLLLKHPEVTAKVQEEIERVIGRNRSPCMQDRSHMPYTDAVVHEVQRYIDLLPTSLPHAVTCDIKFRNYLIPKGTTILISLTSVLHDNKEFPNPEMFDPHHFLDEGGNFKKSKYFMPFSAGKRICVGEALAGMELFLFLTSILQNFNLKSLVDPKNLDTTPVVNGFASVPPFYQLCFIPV
Rap guanine nucleotide exchange factor 3 (Homo sapiens), sequence (O95398 whole entry, looked up): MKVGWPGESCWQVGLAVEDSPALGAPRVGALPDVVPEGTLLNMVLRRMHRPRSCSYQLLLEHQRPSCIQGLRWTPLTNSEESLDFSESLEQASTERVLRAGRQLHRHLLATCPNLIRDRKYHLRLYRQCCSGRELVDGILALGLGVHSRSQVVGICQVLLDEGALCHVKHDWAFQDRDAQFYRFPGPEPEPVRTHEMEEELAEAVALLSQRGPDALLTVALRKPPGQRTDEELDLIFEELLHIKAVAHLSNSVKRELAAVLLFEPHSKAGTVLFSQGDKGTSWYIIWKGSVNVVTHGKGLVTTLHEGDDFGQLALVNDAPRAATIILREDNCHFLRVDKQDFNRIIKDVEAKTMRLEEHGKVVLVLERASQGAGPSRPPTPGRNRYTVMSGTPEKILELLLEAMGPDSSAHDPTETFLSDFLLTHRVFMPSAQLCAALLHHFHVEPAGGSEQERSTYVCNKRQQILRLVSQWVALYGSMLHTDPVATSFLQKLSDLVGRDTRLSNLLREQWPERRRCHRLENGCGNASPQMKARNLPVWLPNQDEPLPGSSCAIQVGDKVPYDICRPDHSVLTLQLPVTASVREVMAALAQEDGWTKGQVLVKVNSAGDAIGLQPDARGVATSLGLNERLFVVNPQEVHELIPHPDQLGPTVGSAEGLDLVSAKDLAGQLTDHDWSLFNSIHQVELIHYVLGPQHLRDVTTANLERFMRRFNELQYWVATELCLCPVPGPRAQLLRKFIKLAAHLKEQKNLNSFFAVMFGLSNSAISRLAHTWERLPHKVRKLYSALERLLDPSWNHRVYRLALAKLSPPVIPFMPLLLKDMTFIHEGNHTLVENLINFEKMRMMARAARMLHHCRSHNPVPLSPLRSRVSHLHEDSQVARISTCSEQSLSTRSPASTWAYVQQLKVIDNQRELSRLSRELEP
Rap guanine nucleotide exchange factor 4 (Homo sapiens), sequence (Q8WZA2 whole entry, looked up, the tested form may be a part): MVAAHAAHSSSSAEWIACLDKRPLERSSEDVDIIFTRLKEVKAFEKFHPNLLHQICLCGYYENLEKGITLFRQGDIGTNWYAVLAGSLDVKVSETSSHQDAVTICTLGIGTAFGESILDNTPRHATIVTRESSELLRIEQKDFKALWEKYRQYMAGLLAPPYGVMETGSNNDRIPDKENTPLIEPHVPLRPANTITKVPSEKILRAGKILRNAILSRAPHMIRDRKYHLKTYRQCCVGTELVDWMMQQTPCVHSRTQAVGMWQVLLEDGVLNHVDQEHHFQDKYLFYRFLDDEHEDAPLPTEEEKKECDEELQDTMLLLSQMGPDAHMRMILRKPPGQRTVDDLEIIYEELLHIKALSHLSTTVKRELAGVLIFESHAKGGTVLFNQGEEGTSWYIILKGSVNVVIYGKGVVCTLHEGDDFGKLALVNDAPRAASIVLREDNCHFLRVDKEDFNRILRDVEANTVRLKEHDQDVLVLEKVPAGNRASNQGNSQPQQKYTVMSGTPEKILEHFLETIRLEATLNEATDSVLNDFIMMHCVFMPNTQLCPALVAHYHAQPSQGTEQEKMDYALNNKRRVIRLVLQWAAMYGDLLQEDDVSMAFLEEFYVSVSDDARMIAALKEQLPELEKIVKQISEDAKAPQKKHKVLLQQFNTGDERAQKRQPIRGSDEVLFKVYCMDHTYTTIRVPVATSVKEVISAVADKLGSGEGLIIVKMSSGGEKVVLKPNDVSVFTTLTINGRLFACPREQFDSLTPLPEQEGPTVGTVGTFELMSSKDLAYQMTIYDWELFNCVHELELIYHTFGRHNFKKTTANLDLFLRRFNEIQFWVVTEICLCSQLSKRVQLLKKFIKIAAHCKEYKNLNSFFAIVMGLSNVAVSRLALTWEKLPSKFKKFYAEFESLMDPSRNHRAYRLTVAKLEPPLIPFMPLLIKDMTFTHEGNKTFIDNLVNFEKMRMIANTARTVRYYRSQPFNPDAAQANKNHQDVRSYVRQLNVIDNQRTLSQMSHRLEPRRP
Papain (Carica papaya), sequence (P00784 whole entry, looked up): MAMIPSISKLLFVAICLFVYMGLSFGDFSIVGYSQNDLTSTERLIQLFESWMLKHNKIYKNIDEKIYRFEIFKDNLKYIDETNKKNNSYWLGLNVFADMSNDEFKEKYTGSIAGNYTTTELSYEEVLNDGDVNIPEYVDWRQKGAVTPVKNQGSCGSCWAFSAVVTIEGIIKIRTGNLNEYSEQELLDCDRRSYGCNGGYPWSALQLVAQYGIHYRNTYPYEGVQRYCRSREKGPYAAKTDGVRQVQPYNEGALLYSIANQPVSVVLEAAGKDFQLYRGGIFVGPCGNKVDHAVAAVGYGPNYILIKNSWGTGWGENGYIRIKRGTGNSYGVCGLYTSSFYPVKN
Metallo-beta-lactamase type 2 (Klebsiella pneumoniae), sequence (C7C422 whole entry, looked up): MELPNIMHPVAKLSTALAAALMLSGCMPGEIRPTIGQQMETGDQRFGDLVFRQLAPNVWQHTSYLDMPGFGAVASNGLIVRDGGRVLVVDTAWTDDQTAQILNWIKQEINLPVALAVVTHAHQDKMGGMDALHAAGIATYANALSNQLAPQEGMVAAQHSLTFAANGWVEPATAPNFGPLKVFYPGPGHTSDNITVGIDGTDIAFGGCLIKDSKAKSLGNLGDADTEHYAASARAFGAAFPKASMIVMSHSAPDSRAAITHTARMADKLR

SMILES: c1ccc(-c2nc[nH]c2-c2ccccc2)cc1
- Potency [1]: inactive
- Potency [2]: inactive

SMILES: CC(C)=CCOc1ccc(/C=C/C(=O)c2ccc(OCC=C(C)C)cc2OCC(=O)O)cc1
- Potency [1]: 15.5 µM (active)
- Potency [3]: 49.8 µM (active)
- outcome [4]: inactive
- outcome [5]: inactive
- Potency [6]: 39.3 µM (active)

SMILES: CC1(COc2ccc(CC3SC(=O)NC3=O)cc2)CCCCC1 (stereo unspecified)
- Potency [1]: inactive
- Potency [3]: 49.8 µM (active)
- outcome [4]: inactive
- outcome [5]: inactive
- Potency [6]: 44.1 µM (active)

SMILES: CC(CNC1CCCCC1)OC(=O)c1ccccc1 (stereo unspecified)
- Potency [7]: inactive
- Potency [8]: inactive
- Potency [2]: inactive

SMILES: CC(C)Cc1ccc(CC(=O)O)cc1
- Potency [1]: inactive
- Potency [2]: inactive

SMILES: CCN(CC)CCOC(=O)C(Cc1cccc2ccccc12)CC1CCCO1 (stereo unspecified)
- Potency [1]: inactive
- Potency [2]: inactive

SMILES: O[C@@H](c1cc(C(F)(F)F)nc2c(C(F)(F)F)cccc12)[C@H]1CCCCN1
- Potency [7]: 7.5 µM (active)
- Potency [8]: 7.5 µM (active)
- Potency [2]: inactive

SMILES: C#C[C@]1(O)CC[C@H]2[C@@H]3CCC4=Cc5oncc5C[C@]4(C)[C@H]3CC[C@@]21C
- Potency [2]: inactive

SMILES: CCOc1ccccc1C(N)=O
- Potency [1]: inactive
- Potency [7]: 18.8 µM (active)
- Potency [2]: inactive

SMILES: CN=C(N)NCCC[C@H](N)C(=O)O
- outcome (Papain (Carica papaya)): inactive
- outcome [9]: inactive
- Potency [2]: inactive

SMILES: CCc1oc2ccccc2c1C(=O)c1cc(I)c(O)c(I)c1
- Potency [1]: 0.347 µM (active)
- outcome [4]: inactive
- outcome [5]: inactive
- Potency [6]: 27.8 µM (active)
- Potency [2]: inactive

SMILES: C=C[C@H]1CN2CC[C@H]1C[C@H]2[C@H](O)c1ccnc2ccc(OC)cc12
- Potency [1]: inactive
- Potency [2]: inactive
